For 26 molecules, inhibition results are on record in PubChem BioAssay.

A number with no mark means an inactive call. Active and inactive are the calls of the source. Cut-off read from the data, not from the text of the source, unless noted: active = inhibition above about 33%; inactive = the rest.

The nature of test [1]: StAR promoter reporter inhibitors, counter-screen for LRH-1 inverse agonist project, cell-based, luminescence, high throughput (AID 651611; in the data active = inhibition above about 28%). Particulars: StAR promoter luciferase reporter counterscreen, at 3.6 µM, stronger effect = higher value. In general terms: Counterscreens check selectivity or assay interference.
The target of test [2] is Nuclear receptor subfamily 5 group A member 2 (Homo sapiens) (UniProt O00482). Nature of the test: NR5A2 activity suppression in reporter cells – cell-based, luminescence, confirmation (AID 651613; in the data active = inhibition above about 42%;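 note: HEK293T cells co-transfected with LRH-1 and StAR promoter luciferase reporter; 0% = vehicle wells and 100% = parental cells lacking receptor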). As to conditions: cell-based LRH-1 luciferase reporter, inverse agonism; at 3.6 µM; stronger effect = higher value.
Nuclear receptor subfamily 5 group A member 2 (Homo sapiens), sequence (O00482 whole entry, looked up): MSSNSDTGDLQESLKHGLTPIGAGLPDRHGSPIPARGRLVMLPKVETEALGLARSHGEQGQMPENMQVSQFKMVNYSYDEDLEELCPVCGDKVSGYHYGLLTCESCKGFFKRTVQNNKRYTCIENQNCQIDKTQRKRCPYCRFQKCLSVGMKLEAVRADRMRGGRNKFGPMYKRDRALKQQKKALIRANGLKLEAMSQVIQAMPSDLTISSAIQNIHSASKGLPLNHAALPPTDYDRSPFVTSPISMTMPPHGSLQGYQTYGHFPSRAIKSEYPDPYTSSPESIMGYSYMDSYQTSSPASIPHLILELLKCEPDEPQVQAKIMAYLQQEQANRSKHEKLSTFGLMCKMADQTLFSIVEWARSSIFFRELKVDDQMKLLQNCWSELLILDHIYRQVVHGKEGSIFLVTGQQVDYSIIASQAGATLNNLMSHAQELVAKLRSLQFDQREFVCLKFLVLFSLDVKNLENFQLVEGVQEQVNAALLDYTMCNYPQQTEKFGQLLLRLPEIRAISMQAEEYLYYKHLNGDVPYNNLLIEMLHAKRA
The target of test [3] is Steroidogenic factor 1 (Homo sapiens) (UniProt Q13285). As to the kind of experiment: inverse agonism at SF1 nuclear receptor – cell-based, luminescence, high throughput, counter-screen for LRH-1 inverse agonist project (AID 651614; in the data active = inhibition above about 44%;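 note: cells cotransfected with StAR promoter reporter and SF1 expression vector; 0% = vehicle on cells with receptor and 100% = vehicle on cells lacking receptor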). As to conditions: cell-based SF1 luciferase reporter, at 3.6 µM, stronger effect = higher value.
Steroidogenic factor 1 (Homo sapiens), sequence (Q13285 whole entry, looked up, the tested form may be a part): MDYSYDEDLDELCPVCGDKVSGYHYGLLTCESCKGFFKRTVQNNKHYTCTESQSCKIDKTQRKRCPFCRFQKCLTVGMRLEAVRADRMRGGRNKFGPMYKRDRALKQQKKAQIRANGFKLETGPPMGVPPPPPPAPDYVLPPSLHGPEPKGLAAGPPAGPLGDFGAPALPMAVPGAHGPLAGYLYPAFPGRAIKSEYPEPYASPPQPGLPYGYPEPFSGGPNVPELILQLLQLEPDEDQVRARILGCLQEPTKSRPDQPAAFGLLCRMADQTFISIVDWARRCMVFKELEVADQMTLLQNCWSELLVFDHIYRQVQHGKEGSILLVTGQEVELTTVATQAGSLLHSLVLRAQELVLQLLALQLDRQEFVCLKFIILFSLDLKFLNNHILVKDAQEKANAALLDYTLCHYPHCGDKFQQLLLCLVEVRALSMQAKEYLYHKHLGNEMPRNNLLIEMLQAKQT
Test [4] is described as follows: compounds suppressing VP16-driven luciferase signal – cell-based, luminescence, high throughput, counter-screen for LRH-1 inverse agonist project (AID 651615). As to conditions: Gal4-VP16 luciferase reporter cells, at 3.6 µM, stronger effect = higher value.

Take `Cc1ccc(NC(=O)Cc2nnc(SCC(=O)Nc3ccc(N4CCOCC4)cc3)n2C)cc1`: the inhibition (as a rule, the drop in the measured response relative to a control, in per cent) in test [1] was 6.95%; in test [2], 59.7% (active); in test [3], 51.9% (active); in test [4], 12%.

As to `O=C(COc1ccc(S(=O)(=O)N2CCCC2)cc1Cl)Nc1ccc2c(c1)OCO2`, the inhibition in test [1] is 0.49%; in test [2] it was 50.4% (active); in test [3], 37%; in test [4], -9.34%.

Consider `CCN(CC)C1Oc2cc3c(cc2C(c2cc(OC)c(OC)c(OC)c2)C1C)OCO3` (centres undefined), for which the inhibition is 31.5% (active) in test [1], 18.4% in test [2], 29.8% in test [3] and 25.9% in test [4].

Regarding `CN(C)S(=O)(=O)c1cccc(C(=O)OCC(=O)Nc2ccc3c(c2)OCCO3)c1`, the inhibition was 17.9% in test [1], 51.5% (active) in test [2], 52.3% (active) in test [3] and 10.7% in test [4].

As to `C/C(=N\Nc1nc(C)c(C)s1)c1ccc([N+](=O)[O-])cc1`, the inhibition in test [1] is -12.6%; in test [2], 49.1% (active); in test [3], 47.8% (active); in test [4], -2.81%.

On to `O=C(COc1ccc2c3c(c(=O)oc2c1)CCCC3)NCCCN1CCOCC1`, for which the inhibition is 14.4% in test [1], 44.6% (active) in test [2], 45% (active) in test [3] and -6.23% in test [4].

With `Nc1c2ccccc2nc2ccccc12`, the inhibition in test [1] is 14.7%; in test [2], 106% (active); in test [3] it was 52.1% (active); in test [4] it was 90.4% (active).

For `CCN(CC)CC(=O)Nc1ccc(-c2nc3cc(NC(=O)CN(CC)CC)ccc3o2)cc1`, the inhibition in test [1] was -9.81%; in test [2], 42.5% (active); in test [3], 39.6%; in test [4] it was -0.95%.

On to `CCOC(=O)C(C)Oc1cccc2c(=O)n(CC(=O)Nc3ccc4c(c3)OCCO4)ccc12` (centres undefined), for which the inhibition in test [1] is 5.33%; in test [2], 58.5% (active); in test [3] it was 51.7% (active); in test [4], -1.21%.

For `CCC(=O)N1CCN(c2ccc(NC(=O)c3ccc([N+](=O)[O-])o3)cc2)CC1`, the inhibition is 17.6% in test [1], 78% (active) in test [2], 68.4% (active) in test [3] and -25% in test [4].

On to `Cc1c(C#N)c(O)n(CCO)c(=O)c1N=Nc1ccccc1`, for which the inhibition in test [1] is 13.4%; in test [2] it was 44.4% (active); in test [3], 41.7%; in test [4], 6.91%.

With `CO/N=C/C(=N\Nc1cc(OC)cc(OC)c1)C(=O)c1ccccc1`, the inhibition in test [1] is 13.2%; in test [2] it was 63.4% (active); in test [3], 58.3% (active); in test [4], 0.16%.

`COc1ccc2sc(-c3ccc(N(C)C)cc3)c(C#CCCO)c2c1`: the inhibition in test [1] was 3.58%; in test [2], 21.3%; in test [3] it was 53.7% (active); in test [4], -4.7%.

For the molecule `CCn1c(=S)sc2c(=O)n(CC(=O)Nc3ccc(OC)c(Cl)c3)c(C)nc21`, the inhibition is 6% in test [1], 33.4% in test [2], 24.9% in test [3] and 4.75% in test [4].

On to `Cc1cccc(NC(=O)CSc2nnc([C@@H]3CCCN3C(=O)OC(C)(C)C)o2)c1C`, for which the inhibition in test [1] was 33.4% (active); in test [2], 66.2% (active); in test [3], 73.5% (active); in test [4] it was -39.9%.

For `COC(=O)c1ccc(CNC(=O)COC(=O)c2cc(Cl)nc(Cl)c2)cc1`, the inhibition in test [1] is 11.2%; in test [2] it was 52.4% (active); in test [3], 37.1%; in test [4], 11.2%.

For `C=CC[n+]1c(/C=C2\C=Cc3cc(C)ccc3N2CC)ccc2ccccc21`, the inhibition in test [1] is 80.6% (active); in test [2], 110% (active); in test [3], 95.5% (active); in test [4], 95.8% (active).

In the case of `CCn1nnc(NC(=O)c2ccc([N+](=O)[O-])o2)n1`, the inhibition in test [1] was 10.3%; in test [2], 57.8% (active); in test [3], 59.9% (active); in test [4], -13.8%.

As for `Cc1ccc(NC(=O)CSc2nnc([C@@H]3CCCN3C(=O)OC(C)(C)C)o2)c(C)c1`, the inhibition in test [1] was 13.8%; in test [2], 58% (active); in test [3], 54.5% (active); in test [4] it was -1.31%.

Turning to `OCCCNc1c2ccccc2nc2ccccc12`, the inhibition is 13.1% in test [1], 107% (active) in test [2], 56.7% (active) in test [3] and 96.4% (active) in test [4].

With `O=C(NCc1ccc2c(c1)OCO2)c1nn(-c2ccccc2)c(=O)c2ccccc12`, the inhibition in test [1] was 4.72%; in test [2], 52.2% (active); in test [3], 53.3% (active); in test [4] it was -2.13%.

As for `COc1ccc(OC)c(CCNC(=O)Cn2nc(C)c3c(C)n(-c4ccc(C)cc4)nc3c2=O)c1`, the inhibition in test [1] was 38.8% (active); in test [2], 68% (active); in test [3], 63.8% (active); in test [4] it was 52% (active).

`O=C(Nc1ccc(Cc2ccncc2)cc1)c1ccc([N+](=O)[O-])o1`: the inhibition was 16.6% in test [1], 55.5% (active) in test [2], 63.6% (active) in test [3] and -16.8% in test [4].

Consider `O=C(CSc1nncc(=O)[nH]1)Nc1cccc([N+](=O)[O-])c1`, for which the inhibition in test [1] is 11.7%; in test [2] it was 57.3% (active); in test [3], 53.2% (active); in test [4] it was 8.83%.

As for `COc1ccc(CCNC(=O)CN2C(=O)NC3(CCCCC3C)C2=O)cc1` (centres undefined), the inhibition is 3.33% in test [1], 66.3% (active) in test [2], 66.7% (active) in test [3] and -17% in test [4].

For `CC1(C(=O)NCc2ccc(Cl)cc2)CCN1C(=O)Cc1ccc(Cl)cc1Cl` (centres undefined), the inhibition in test [1] was 16%; in test [2], 44.1% (active); in test [3], 46.5% (active); in test [4], 4.22%.
